High-throughput results: PubChem BioAssay, National Center for Advancing Translational Sciences (NCATS)
LASV entry inh: blocks Lassa virus binding to or entry into cells | Potency, µM (top dose mostly 37.9 µM), hits mostly inhibitors | 300,000 compounds, 1.2% hits | Lassa virus pseudotype entry inhibition, cell reporter; calls by dose curve; tested in HEK293 cells; also: nearly all actives have a fitted effect of over 50% in size
Marburg entry inh: inhibitors of Marburg virus binding or cell entry | Marburg virus pseudotyped entry inhibition, cell reporter | Potency, µM (highest dose often 37.8 µM), most hits filed as inhibitors | 300,000 compounds, 1.8% hits | AID 540276; calls by dose curve; tested in HEK293 cells
Sm TGR inh: inhibitors of Schistosoma mansoni thioredoxin glutathione reductase; Potency, µM (highest dose often 114 µM), actives largely listed as inhibitors; purified TGR, DTNB reduction, TNB absorbance 405 nm; 360,000 compounds, 3% hits; Q962Y6; also: nearly all actives have a fitted effect of over 60% in size
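Kinetic colorimetric format: TGR-catalysed, NADPH-driven DTNB reduction monitored via TNB absorbance. Enzyme dispensed at 20 nM; compound exposure 15 min at room temperature before reaction start.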
RE007 growth inh: less growth of the S. pombe RE007 Vpr strain. S. pombe RE007 Vpr strain, BacTiter-Glo ATP luminescence, 24 h. Potency, µM (doses to about 92.2 µM), most hits filed as inhibitors. 360,000 compounds, 0.21% hits; active = well fitted falling curve with a large enough effect; inconclusive = small, poorly fitted or top-dose-only effect; inactive = no such curve, though single readings can be large or run the other way; also: nearly all actives have a fitted effect of over 50% in size
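Fission yeast strain RE007, carrying one chromosomally integrated HIV-1 vpr copy, was seeded at OD 0.01 in PMG+AL medium with 23 nL pinned compound. After 24 h at 30 °C and 99% humidity, viability was read by BacTiter-Glo luminescence.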
HCV inhibitor: blocks hepatitis C virus; AID 651820; 340,000 compounds, 3.4% hits; Huh7.5.1 HCVcc-Cre infection, luciferase reporter, 44 h; Potency, µM (doses to about 41.8 µM), usual class: inhibitors
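Infectious HCV cell culture screen: compound-treated cells (1,000/well, pre-plated 4 h) are infected with HCVcc-Cre at roughly 0.5 moi and grown 44 h. Infection is quantified by luciferase signal after 15 min substrate incubation at room temperature.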
FMDV antiviral: foot and mouth disease virus antiviral activity; AID 1159524; FMDV antiviral cell-based qHTS; 410,000 compounds, 1.2% hits; Potency, µM (series often up to 57.9 µM), most hits filed as inhibitors; calls by dose curve; tested in HEK293T cells; also: read-out not given here; nearly all actives have a fitted effect of over 45% in size
Numbers stand for hits; [ ] = another dose, or the depositor's remark. An excerpt weighted towards active compounds, which were near 7.2% of everything screened. Unless noted, calls follow the shape of the dose curve; as a rule, active = well fitted curve in the direction sought with a large enough effect; inconclusive = small, poorly fitted or top-dose-only effect, or another doubt; inactive = no such curve, though single readings can be large; an effect the other way counts as inactive or inconclusive.

`O=S(=O)(c1ccc(-c2csc(=Nc3ccc(F)cc3)n2CCCCCCO)cc1)N1CCCC1` gave LASV entry inh inconclusive, Marburg entry inh inconclusive, Sm TGR inh inactive and FMDV antiviral 25µM.
CCOc1ccc(S(=O)(=O)N2CCCC(C(=O)N3CCN(c4ccccc4)CC3)C2)cc1 (configuration not stated) was read as LASV entry inh inconclusive, Marburg entry inh inconclusive, Sm TGR inh inactive, RE007 growth inh inactive, HCV inhibitor inconclusive and FMDV antiviral 28.2µM.
For Cc1c(CCC(=O)O)c(=O)oc2c(C)c3occ(-c4ccc(Br)cc4)c3cc12 the results were LASV entry inh inactive, Marburg entry inh inactive, Sm TGR inh inactive, RE007 growth inh inactive, HCV inhibitor inactive and FMDV antiviral inactive.
O=C(CC1N=C2c3ccccc3N=C(SCC(=O)Nc3ccccc3F)N2C1=O)NCc1cccs1 (configuration not stated) was read as LASV entry inh inactive, Marburg entry inh inactive, Sm TGR inh inactive and FMDV antiviral inactive.
For CC(C)(C)C1CCc2c(sc(NC(=O)CSc3ncn[nH]3)c2C#N)C1 (configuration not stated) the results were LASV entry inh inconclusive, Marburg entry inh inactive, Sm TGR inh inactive, RE007 growth inh inactive, HCV inhibitor inconclusive and FMDV antiviral inactive.
Screening COc1ccc(-c2coc3c(C)c4oc(=O)c(CCC(=O)O)c(C)c4cc23)cc1 returned LASV entry inh inconclusive, Marburg entry inh inactive, Sm TGR inh inactive, RE007 growth inh inactive, HCV inhibitor 2.51µM and FMDV antiviral inactive.
CC(C)[C@@H]1Cc2c(C#N)c(N)n(C)c(=S)c2CO1 was read as Marburg entry inh inactive.
O=C(O)C=Cc1ccc(Cn2ccnc2)cc1 was read as FMDV antiviral inactive.
For CCc1noc(C)c1C(=O)N1CCOc2ccc(CN3CCN(c4ccccn4)CC3)cc2C1 the results were FMDV antiviral inactive.
Cc1cc(C)n(CC(=O)N2CCC(n3c(C(C)C)nc4cccnc43)CC2)n1 was read as FMDV antiviral inactive.
Screening CCn1c(=O)n(CC)c2cc(N3CCCC3)c(NC(=O)c3ccccc3C)cc21 returned Sm TGR inh inactive, RE007 growth inh inactive, HCV inhibitor inconclusive and FMDV antiviral inconclusive.
`COCC(=O)Nc1cc(C(=O)N2CCCC(C(N)=O)C2)cc2nc(-c3ccccc3)n(C)c12` (configuration not stated) gave FMDV antiviral inactive.
Fc1ccc(N2CCN(Cc3ccc4c(c3)CN(Cc3cccn3-c3ncccn3)CCO4)CC2)cc1 was read as FMDV antiviral inactive.
`Cc1ccc2sc(N(CCCN(C)C)C(=O)c3ccc(S(=O)(=O)N4CCCCCC4)cc3)nc2c1C` gave LASV entry inh inactive, Marburg entry inh inconclusive, Sm TGR inh inactive, RE007 growth inh inactive, HCV inhibitor 14µM and FMDV antiviral inactive.
Screening Cc1nc2c(OCC(=O)c3ccc(F)cc3)cccn2c1N(C)Cc1cccs1 returned RE007 growth inh inconclusive and FMDV antiviral inactive.
For COc1cc(OC)c(NC(=O)CCn2cnc3onc(-c4ccc(F)cc4)c3c2=O)cc1Cl the results were LASV entry inh inconclusive, Sm TGR inh inactive and FMDV antiviral inconclusive.
`COc1ccc(Cl)cc1N1C(=O)/C(=C/c2sccc2C)N=C1SCC(=O)NC1CC1` gave LASV entry inh inconclusive, Marburg entry inh 10µM, RE007 growth inh inactive, HCV inhibitor inconclusive and FMDV antiviral inactive.
`C#CCSc1nnc(CSc2nc3ccccc3s2)n1-c1ccccc1` gave LASV entry inh inactive, Marburg entry inh inactive, Sm TGR inh 50.1µM, RE007 growth inh inactive, HCV inhibitor inconclusive and FMDV antiviral inactive.
CSc1nc(N)c(N=Nc2ccc([As](=O)(O)O)cc2)c(=O)[nH]1 was read as LASV entry inh inactive, Marburg entry inh inactive, Sm TGR inh 0.316µM, RE007 growth inh inactive, HCV inhibitor inconclusive and FMDV antiviral inactive.
For COc1cc(OC)c(N(C)S(=O)(=O)c2cccc(C(=O)Nc3nccs3)c2)cc1Cl the results were LASV entry inh inconclusive, Marburg entry inh 8.9µM, RE007 growth inh inactive, HCV inhibitor inconclusive and FMDV antiviral inconclusive.
`COc1ccc(CNC(=O)c2ccc(-c3nc(CSc4ccc(C)cc4)c(C)o3)cc2)cc1OC` gave LASV entry inh inactive, Sm TGR inh inactive and FMDV antiviral inconclusive.
Screening Cc1cc(N2CCN(C(=O)Nc3ccc(F)cc3F)CC2)c2ccccc2n1 returned LASV entry inh inconclusive, Marburg entry inh inactive, Sm TGR inh inactive, RE007 growth inh inactive, HCV inhibitor inconclusive and FMDV antiviral inactive.
Screening O=C(NCCCN1CCN(c2ccc(F)cc2)CC1)c1ccc2nc(Cc3ccccc3)oc2c1 returned LASV entry inh inactive, Sm TGR inh inactive and FMDV antiviral 11µM.
Screening CCc1nc2ccc(C(=O)NCCCN3CCN(c4ccc(F)cc4)CC3)cc2nc1CC returned LASV entry inh inconclusive, Marburg entry inh inconclusive, Sm TGR inh inactive, RE007 growth inh inactive, HCV inhibitor inconclusive and FMDV antiviral inactive.
Screening CC12C(=O)OC(=O)C1(C)C1CCC2O1 (configuration not stated) returned LASV entry inh 2.9µM, Marburg entry inh 3.3µM and FMDV antiviral inconclusive.
O=C(CN1C(=O)/C(=C\c2ccco2)SC1=S)Nc1ccc(O)cc1C(=O)O was read as Sm TGR inh 25µM, RE007 growth inh inactive, HCV inhibitor inactive and FMDV antiviral inactive.
`Cc1c(-c2ccc(Cl)cc2)[n+](=O)c(-c2ccccc2)cn1[O-]` gave Sm TGR inh 50µM, RE007 growth inh inactive, HCV inhibitor inactive and FMDV antiviral inactive.
Cc1nn(CC(=O)NCc2cccc(F)c2)c(=O)c2c(C)n(-c3ccc(Cl)cc3)nc12 was read as LASV entry inh inactive, Sm TGR inh inactive and FMDV antiviral inactive.
For Cc1ccc(CNc2ncnc3sc(C(=O)N4CCCC(C(N)=O)C4)c(C)c23)o1 (configuration not stated) the results were FMDV antiviral inactive.
COC(=O)CCc1ccc(O)cc1 was read as Sm TGR inh inactive, RE007 growth inh inactive, HCV inhibitor inactive and FMDV antiviral inactive.
Screening c1ccc(Cc2noc(CN3CCN(C4CCc5ccccc5C4)CC3)n2)cc1 (configuration not stated) returned LASV entry inh inactive, Marburg entry inh inconclusive, RE007 growth inh inactive, HCV inhibitor inconclusive and FMDV antiviral inconclusive.
For Cc1c(-c2ccc(Cl)cc2)[n+](=O)c2c(n1[O-])CCCC2 the results were LASV entry inh inactive, Marburg entry inh inconclusive, Sm TGR inh inactive, RE007 growth inh inactive, HCV inhibitor inactive and FMDV antiviral inactive.
Clc1cc2nc3ccccn3c2cc1Cl was read as LASV entry inh inactive, Marburg entry inh inactive, Sm TGR inh inactive, RE007 growth inh inactive, HCV inhibitor 25.1µM and FMDV antiviral inactive.
`CC(C)(CO)NCC(O)COc1ccc2c(c1)CCC2` (configuration not stated) gave LASV entry inh inactive, Marburg entry inh inactive, Sm TGR inh inactive, RE007 growth inh inactive, HCV inhibitor inactive and FMDV antiviral inactive.
For CC(=O)c1ccccc1Oc1cc(NN2CCCCC2)c([N+](=O)[O-])cc1[N+](=O)[O-] the results were Sm TGR inh inactive, RE007 growth inh inactive, HCV inhibitor inconclusive and FMDV antiviral inactive.
